Source: PubChem
DRD3 antagonist – antagonists of human D3 dopamine receptor; P35462; D3R cells, DiscoveRx beta-arrestin luminescence, antagonist mode; active compounds read low; max response, negative = inhibition, %; 360,000 compounds, 2.5% hits; AID 652054; in the data active = max response below about -50%; inconclusive = no clear call, values can overlap the other calls; note: % is set by controls: 0 for no effect and ±100 for the full control effect
Target sequence (P35462 whole entry, looked up): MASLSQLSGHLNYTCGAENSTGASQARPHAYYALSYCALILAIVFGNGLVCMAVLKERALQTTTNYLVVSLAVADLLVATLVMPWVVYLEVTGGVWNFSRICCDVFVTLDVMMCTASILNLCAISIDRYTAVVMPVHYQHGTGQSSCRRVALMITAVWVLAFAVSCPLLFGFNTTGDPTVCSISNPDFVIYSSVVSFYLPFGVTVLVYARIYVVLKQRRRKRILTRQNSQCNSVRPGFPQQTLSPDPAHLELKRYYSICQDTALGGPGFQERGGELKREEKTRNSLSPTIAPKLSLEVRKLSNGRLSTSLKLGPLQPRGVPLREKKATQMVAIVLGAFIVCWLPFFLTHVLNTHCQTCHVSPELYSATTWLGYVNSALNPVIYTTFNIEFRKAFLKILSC
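Cells plated overnight at 1500 cells/well, then exposed to library compounds with dopamine controls for 90 minutes at 37 degrees C. DiscoveRx reagent added for 30–60 minutes at room temperature; luminescence read, quantitative HTS format.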
DRD3 agonist – activates the human D3 dopamine receptor; AID 652048; max activation, %; P35462; D3R DiscoveRx beta-arrestin cells, luminescence, 90 min; 410,000 compounds, 0.58% hits; in the data active = max activation above about 30%; note: 0% is about no effect
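Agonist mode: compounds and dopamine controls were applied to plated cells for 90 min at 37 degrees C after an overnight attachment at 1500 cells/well. Luminescent read-out followed 30 - 60 minutes at room temperature with DiscoveRx detection reagent.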
S2 tox – reduces viability in counter-screen for ATXN expression inhibitors | S2 cells (HEK-293 line with an ATXN2-luciferase reporter) viability, CellTiter-Fluor protease fluorescence, 24 h | Potency, µM (doses to about 56.7 µM), usual class: cytotoxic | 400,000 compounds, 0.49% hits | AID 651635; note: potency is the fitted concentration of half-maximal effect; nearly all actives have a fitted effect of over 40% in size
TGFb SMAD3 inh – blocks TGF-b signaling; HepG2 CAGA-GFP TGF-b/SMAD3 reporter, GFP fluorescence, 18 h; TGF-beta stimulated, 500 pg/mL final; Potency, µM (titrated, usually from 46.1 µM), inactives show at the highest dose activity, negative = inhibition, most hits filed as inhibitors; 410,000 compounds, 1.2% hits; note: potency is the fitted concentration of half-maximal effect; % is set by controls: 0 for no effect and ±100 for the full control effect; nearly all actives have a fitted effect of over 65% in size
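Smad-responsive CAGA-GFP expression was quantified in HEPG2 cells exposed to compounds and 500 pg/mL final TGF-beta for 18 h at 37 degrees C; unstimulated wells defined full inhibition.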
HepG2 tox – HepG2 cytotoxicity, counter-screen for TGF-b inhibitors | AID 588856 | Potency, µM (doses to about 46.1 µM), without a hit: at the top dose activity change, negative = cytotoxicity, most hits filed as cytotoxic | 410,000 compounds, 0.76% hits | HepG2 CAGA-GFP viability, ATP luminescence, 18 h; note: potency is the fitted concentration of half-maximal effect
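CellTiter-Glo luminescence gave cytotoxicity after 18 hours at 37 degrees C. The cells were HepG2 CAGA-GFP in 1% FBS DMEM, stimulated with 500 pg/mL TGF-beta after compound addition. %Activity was normalised to no-cell wells (complete cell-killing) and DMSO (no toxicity), and curves were fitted and classified.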
ATXN2 expr inh – reduces ATXN2 reporter expression in HEK-293 cells | HEK-293 ATXN2-luciferase reporter, luminescence, 24 h | Potency, µM (top dose mostly 57 µM), for the others: at the top dose activity change, negative = inhibition, actives largely listed as inhibitors | 360,000 compounds, 0.72% hits; note: potency is the fitted concentration of half-maximal effect; % is set by controls: 0 for no effect and ±100 for the full control effect; nearly all actives have a fitted effect of over 55% in size
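ATXN2-luciferase reporter cells (luciferase flanked by upstream and downstream ATXN2 gene portions) were treated 24 h at 37 °C with compounds at up to 57 uM. SteadyGlo luminescence gave expression; GF-AFC fluorescence gave viability.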
Starred values were filed as active, the others as inactive; i = inactive; ? = inconclusive; · = no result given; [ ] = remark or other dose. Hits are enriched below; roughly 4.8% of the tested compounds scored in any of these assays. Unless noted, calls come from the whole dose curve; as a rule, active = well fitted curve in the direction sought with a large enough effect; inconclusive = small, poorly fitted or top-dose-only effect, or another doubt; inactive = no such curve, though single readings can be large; an effect the other way counts as inactive or inconclusive.

SMILES	DRD3 antagonist	DRD3 agonist	S2 tox	TGFb SMAD3 inh	HepG2 tox	ATXN2 expr inh
Cc1ccc(S(=O)(=O)N2[C@@H](c3ccc(Br)cc3)C(C(=O)O)=CC[C@H]2c2ccc(Cl)cc2)cc1	-3	-15	i	?	-29%	1%
COc1ccc(CC(N)c2csc(NC(=O)NCCc3ccccc3)n2)cc1 (configuration not stated)	-4	-11	?	?	-75%	?
CCOc1ccc(NC(=O)C(=O)NCCN2CCN(C(=O)c3ccc(C)cc3)CC2)cc1	-60*	-22	i	13%	3%	-11%
O=C(Nc1cccc(Cl)c1)NC1CC2CCC(C1)N2Cc1cccs1 (configuration not stated)	-98*	0	i	0%	4%	·
COc1cc(N2CCC(C(N)=O)CC2)ccc1Nc1nc(N)c(Cl)c(Nc2ccccc2S(=O)(=O)C(C)C)n1	·	·	·	·	·	-15%
Cc1ccc(NC(=S)N(CCN(C)C)C(C)c2ccco2)cc1Cl (configuration not stated)	0	-1	i	18µM*	-10%	·
CC/C(=C\c1ccc(C(=O)OC)cc1)c1cc(OC)cc2oc3ccccc3c12	·	·	·	-29%	-32%	·
Cc1c(C(=O)NCCc2ccncc2)cnn1-c1nccc(-c2ccccc2C(F)(F)F)n1	·	·	i	·	·	·
O=C(O)CCCCCCCCc1cn(Cc2ccc(C(=O)c3ccccc3)cc2)nn1	-14	-33	i	7.9µM*	-24%	-14%
COc1ccc(-c2nnc(C3CCN(C(=O)c4ccccc4F)CC3)o2)cc1	·	6	3.2µM*	?	-28%	3.2µM*
COc1cccc(CNS(=O)(=O)c2cc3c4c(c2)CCN4C(=O)CC3)c1	-72*	-29	i	4%	-14%	-11%
CCCc1nc2c3ccccc3ccn2c1Cc1cccc(Cl)c1	1	0	35µM*	-73%	-38%	2%
CCCCCCCCCOC(=O)CNc1nc(C#N)nc(NCC(=O)OCCCCCCCCC)n1	·	·	·	7%	17%	·
O=C1[C@H]2CCCC[C@H]2C(=O)N1CCCCN1CCN(c2nsc3ccccc23)CC1	-116*	-57	?	?	-17%	?
CC(=O)Nc1ccc(NC(=O)Nc2cccc(Cl)c2)cc1	-16	-2	i	-2%	2%	24%
COc1ccc(NC(=O)c2ccc(CN3CCN(c4ccccc4)CC3)cc2)cc1	?	-13	?	-5%	7%	-23%
C(=C\c1cccs1)/c1ccccn1	·	·	·	7%	32%	·
Cc1ccc(NC(=O)c2ccc3c(c2)NC(=O)c2ccccc2S3)cc1	·	-7	?	-1%	-36%	-39%
CN1C(=O)/C(=C/c2ccc(O)c([N+](=O)[O-])c2)NC1=S	-74*	-15	25µM*	-1%	-2%	-11%
CCC(Sc1nc(C)cc(C)n1)C(=O)Nc1cc(C)on1 (configuration not stated)	-53*	0	i	5%	6%	-1%
Cc1ccc2c(c1)N(C(=O)N1CCC(C(=O)NCCc3ccc(Cl)cc3)CC1)CC(C)O2 (configuration not stated)	·	2	·	-19%	-16%	·
CSc1ccc(CCNC(=O)C2CCN(c3ncnc4c3nc3n4CCCCC3)CC2)cc1	·	-2	·	-6%	-5%	·
CC(C)C1N=C(c2ccc3c(c2)OCO3)CC(c2ccccc2O)N1 (configuration not stated)	-8	-8	28µM*	?	-65%	?
Cc1cc(NC(=O)CCCS(=O)(=O)c2nc(-c3cccs3)cc(C(F)(F)F)n2)no1	-106*	-11	28µM*	14µM*	-106%	?
COc1ccccc1CNC(=O)CC(c1ccc(C)cc1)N1Cc2ccccc2C1=O (configuration not stated)	·	-5	i	39%	3%	-19%
Cc1ccc(S(=O)(=O)N2CCN(CC(=O)Nc3ccc(N4CCOCC4)cc3)CC2)cc1C	-93*	2	i	10%	8%	5%
